Test results published in the supplement of paper PMC10981050.
“And” between values parts separate entries of the source, which are not always exact repeats. Identical values can stand only once. Counter-ions that a name gives are not always drawn.

Key:
Experiment in all cases: cell viability relative to vehicle control; higher = less cytotoxic
Conditions in all cases: 10 µM
K562 = tested on: K562
In short: (§1)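 CRISPR-edited mutant clones and isogenic wild-type clones from four leukaemia lines were screened against Selleck bioactive, kinase and epigenetic probe libraries, with identity-inconsistent compounds excluded. Each compound was acoustically dispensed at a single 10 µM dose into 384-well plates holding 2000 cells in 50 µL medium per well. After 48 h the supernatant was removed and CellTiter-Glo luminescence was read. Viability was expressed as percent of the on-plate vehicle control and analysed in Genedata Screener.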

MARIMO = tested on: MARIMO
In short: as §1

MOLM14 = tested on: MOLM14
In short: as §1

OCI-AML2 = tested on: OCI-AML2
In short: as §1

SMILES	cell viability (K562; SRSF2 genotype: SRSF2 P95H/wt)	cell viability (K562; SRSF2 genotype: SRSF2 wt/wt)	cell viability (MARIMO; SRSF2 genotype: SRSF2 P95H/wt)	cell viability (MARIMO; SRSF2 genotype: SRSF2 wt/wt)	cell viability (MOLM14; SRSF2 genotype: SRSF2 P95H/wt)	cell viability (MOLM14; SRSF2 genotype: SRSF2 wt/wt)	cell viability (OCI-AML2; SRSF2 genotype: P95H/wt)	cell viability (OCI-AML2; SRSF2 genotype: wt/wt)
O=c1[nH]nc2c3c(cccc13)N=C(CN1Cc3ccccc3C1)N2	69.4% and 77.8%	66.3%	93%	108%	74.5%	65.6%	69.7%	86.2%
CC(C)(C)C(=O)Oc1ccc(S(=O)(=O)Nc2ccccc2C(=O)NCC(=O)O)cc1 [Sivelestat sodium tetrahydrate]	101% and 94.9%	102%	96.7%	102%	106%	100%	96.5%	99.2%
Cc1ccccc1C(=O)Nc1ccc(C(=O)N2CCCC(O)c3cc(Cl)ccc32)c(C)c1 (stereo not given)	89.3% and 84.8%	85.7%	80.7%	99.9%	84.2%	91.7%	91.6%	83%
Cc1cc(O)cc(OC2OC(CO)C(O)C(O)C2O)c1 (stereo not given) [Orcinol glucoside]	104% and 100%	101%	97.5%	104%	102%	106%	108%	95.4%
CO/N=C(\C(=O)N[C@@H]1C(=O)N2C(C(=O)[O-])=C(C[N+]3(C)CCCC3)CS[C@H]12)c1csc(N)n1 [Cefepime Dihydrochloride Monohydrate]	101% and 102%	106%	96.3%	109%	105%	107%	104%	113%
COc1cc(CCC(=O)CC(=O)CCc2ccc(O)c(OC)c2)ccc1O [Tetrahydrocurcumin]	94.1% and 90.6%	89.2%	90.2%	88.7%	92.8%	94.5%	85.8%	97.3%
CN1C(C(=O)Nc2ccccn2)=C(O)c2ccccc2S1(=O)=O [Piroxicam (Feldene)]	99.5% and 103%	100%	97.3%	106%	97.6%	105%	104%	105%
O=S(=O)(NC1CCCCC1)c1ccc2c(c1)C(=NO)c1cc(S(=O)(=O)NC3CCCCC3)ccc1-2	80.3% and 92.9%	92.3%	4.08%	57.4%	11.1%	70.7%	0.52%	0.59%
Cc1cc(Nc2cc(N)ncn2)c(=O)n2c1C(=O)NC21CCCCC1	89.2% and 85.2%	87.7%	86%	98.2%	83.5%	92%	89%	88.5%
Cc1ccc(S(=O)(=O)c2ccc([N+](=O)[O-])o2)cc1	0.16% and 0.25%	0.18%	0.21%	0.25%	0.19%	0.2%	0.21%	0.26%
O=C(O)c1ccc2c(c1)C(=O)c1ccccc1C2=O [Anthraquinone-2-carboxylic Acid]	100% and 101%	92.5%	98%	92%	102%	98.5%	96.3%	94.9%
N[C@H]1CC[C@H](N[C@@H]2C[C@H]2c2ccccc2)CC1	96% and 97.8%	93.3%	89.7%	88.5%	87.5%	86.2%	71.3%	84.6%
Nc1ccc(Oc2ccc(-c3ccc(Oc4ccc(N)cc4)cc3)cc2)cc1 [4,4prime-Bis(4-aminophenoxy)biphenyl]	103% and 98.3%	110%	96.9%	101%	100%	102%	96%	112%
CC12CCC(CC1)C(C)(C)O2 [Eucalyptol]	104% and 102%	104%	101%	101%	104%	101%	102%	103%
CCn1cc(C(=O)O)c(=O)c2cc(F)c(N3CCNCC3)nc21 [Enoxacin (Penetrex)]	111% and 106%	108%	109%	111%	105%	110%	112%	105%
CC1=C(C/C=C(\C)CCC[C@H](C)CCC[C@H](C)CCCC(C)C)C(=O)c2ccccc2C1=O [Vitamin K1]	101% and 88.9%	93.7%	92.4%	107%	88.2%	98%	90.7%	106%
COc1c(N2CCNC(C)C2)c(F)cc2c(=O)c(C(=O)O)cn(C3CC3)c12 (stereo not given) [Gatifloxacin]	97.2% and 103%	108%	112%	108%	102%	101%	104%	100%
Clc1ccc2nsnc2c1NC1=NCCN1 [Tizanidine HCl]	104% and 101%	104%	94.3%	107%	103%	99.6%	101%	106%
O=C(Nc1ccc([N+](=O)[O-])cc1O)Nc1ccccc1Br	16.9% and 34.5%	33.9%	7.34%	8.23%	13.5%	3.38%	8.53%	10.4%
COC(=O)C=Cc1ccc(O)cc1 [Methyl 4-hydroxycinnamate]	95% and 87.9%	82.3%	83.5%	97.5%	85.6%	95.2%	105%	105%

SMILES	cell viability (K562; SRSF2 genotype: SRSF2 P95H/wt)	cell viability (K562; SRSF2 genotype: SRSF2 wt/wt)	cell viability (MARIMO; SRSF2 genotype: SRSF2 P95H/wt)	cell viability (MARIMO; SRSF2 genotype: SRSF2 wt/wt)	cell viability (MOLM14; SRSF2 genotype: SRSF2 P95H/wt)	cell viability (MOLM14; SRSF2 genotype: SRSF2 wt/wt)	cell viability (OCI-AML2; SRSF2 genotype: P95H/wt)	cell viability (OCI-AML2; SRSF2 genotype: wt/wt)
O=C(NCCCn1ccnc1)c1cc(-c2ccco2)on1	87.3% and 91.7%	87.1%	68.9%	79.4%	45.7%	44.4%	77.2%	72.6%
CS(=O)(=O)c1ccc(C(=O)Nc2ccc(Cl)c(-c3ccccn3)c2)c(Cl)c1 [Vismodegib (GDC-0449)]	93.4% and 96.9%	96.7%	101%	104%	103%	104%	96%	92.9%
Cc1cc(O)c(C(=O)N[C@@H](C(=O)N[C@@H]2C(=O)N3C(C(=O)O)=C(CSc4nnnn4C)CS[C@H]23)c2ccc(O)cc2)cn1 [Cefpiramide sodium]	111% and 107%	104%	109%	115%	107%	110%	99.7%	99.8%
CCCCC(C)(O)C/C=C/[C@H]1[C@H](O)CC(=O)[C@@H]1CCCCCCC(=O)OC (mixture of isomers) [Misoprostol]	89.4% and 78.1%	84.4%	82.6%	79%	83.5%	80.2%	89.2%	84%
NC(=O)NO [Hydroxyurea (Cytodrox)]	102% and 106%	103%	97.5%	105%	109%	108%	108%	108%
CC(C)(NS(=O)(=O)c1ccc2c(Cl)cnc(N=C(N)N)c2c1)C(=O)O	102% and 104%	104%	101%	111%	101%	102%	99.1%	117%
CCOC(=O)c1ccc(C#Cc2ccc3c(c2)C(C)(C)CCS3)nc1 [Tazarotene (Avage)]	81% and 84.7%	78.1%	46.6%	40.8%	76.2%	88.1%	14.1%	27.8%
Cc1nc(NC(=O)N2CCC[C@H]2C(N)=O)sc1-c1csc(C(C)(C)C)n1	98.3% and 99.5%	89.9%	64.9%	63.3%	72%	86.6%	61.8%	61.9%
C/C(=N\NC(=O)c1cccc(S(=O)(=O)N2CCOCC2)c1)c1cc(Cl)ccc1O	57.4% and 51.4%	37%	20.1%	24.4%	6.59%	1.96%	10.8%	11.4%
CC(=O)N1C[C@H](O)C[C@H]1C(=O)O [Oxaceprol]	101% and 93.4%	99.3%	104%	109%	96.1%	102%	94.3%	106%
C[C@@H](N)c1ccc(C(=O)Nc2ccnc3[nH]ccc23)cc1	90.4% and 107%	105%	65.8%	78%	31.2%	41.1%	19.1%	32.1%
CC1(C)CC[C@]2(NC(=O)C(C)(F)F)CC[C@]3(C)[C@H](C(=O)C=C4[C@@]5(C)C=C(C#N)C(=O)C(C)(C)[C@@H]5CC[C@]43C)[C@@H]2C1 [Omaveloxolone (RTA-408)]	9.19% and 4.65%	5.62%	1.12%	0.48%	0.3%	0.25%	0.23%	0.32%
OC(CNCC(O)C1CCc2cc(F)ccc2O1)C1CCc2cc(F)ccc2O1 (stereo not given) [Nebivolol HCl]	61.4% and 73%	80.7%	60.4%	60.5%	58.6%	62.5%	50.6%	61.5%
O=C1[C@H]2CCCC[C@H]2C(=O)N1CCCCN1CCN(c2nsc3ccccc23)CC1 [Perospirone hydrochloride]	70.2% and 74%	73.6%	71.2%	82.3%	78.7%	82.5%	73.7%	75.8%
C[C@H]1COc2c(N3CCN(C)CC3)c(F)cc3c(=O)c(C(=O)O)cn1c23 [Levofloxacin hydrate]	93.5% and 91%	95.8%	94.3%	98.4%	97.2%	97.9%	93.3%	92.1%
C[C@H]1O[C@@H](Oc2c(-c3cc(O)c(O)c(O)c3)oc3cc(O)cc(O)c3c2=O)[C@@H](O)[C@@H](O)[C@@H]1O [Myricitrin (Myricitrine)]	94.5% and 101%	99.4%	102%	102%	104%	103%	108%	94.3%
O=C[C@H](O)[C@H]1OC(=O)[C@@H](O)[C@H]1O [D-Glucurone]	90.4% and 88.2%	86.3%	84.2%	95.1%	88.8%	88.3%	88.8%	94.2%
CC(C)CCN1c2nc(Nc3cc(F)c(O)c(F)c3)ncc2N(C)C(=O)C1C (stereo not given)	49.8% and 63.1%	64.1%	33.9%	35.3%	11.4%	4.4%	16.2%	20.7%
CC(=O)Oc1ccc(C(=C2CCCCC2)c2ccc(OC(C)=O)cc2)cc1 [Cyclofenil]	98% and 94.2%	98.5%	96.8%	95.8%	94.3%	102%	96.8%	96.9%
O=C([O-])c1ccccc1.[Na+] [Sodium benzoate]	86.9% and 85.9%	86.1%	83.9%	90.9%	93%	89.5%	86%	97.5%
